Drawing on PubChem BioAssay AID618 (Sanford-Burnham Center for Chemical Genomics, 2007), this text covers outcome for 40 compounds.

SMILES strings stand for the structures. Among all 87,000 compounds or so, about 540 (0.62%) were called active. The rule behind the calls is not given here. The list comes from a sample in which actives are over-represented; it also holds similar structures and randomly drawn compounds. A call without a number means that no potency is given here. Potency and affinity values are given separately.

A short description of the assay: MT1-MMP gene expression reporter suppression – cell-based, luciferase reporter, luminescence (AID 618).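 Note: actives suppress MT1-MMP promoter-driven transcription so potencies describe inhibitors.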 The note with it: MT1-MMP promoter luciferase reporter cells. (A reporter such as luciferase makes a cellular process visible.)
As to `CCOc1cc(-c2nc3c(C)cccn3c2NCC2CCCO2)ccc1O` (stereo not given), the compound was called inactive.

Regarding `CC12CN3CC(C)(CN(C1)P3(=O)Oc1ccccc1)C2=O` (stereo not given), the compound was classed as inactive. As for `CCCCCCOC(=O)c1ccccc1N`, the entry is “inactive”; as for `O=C1CC(N2CCC(n3c(=O)[nH]c4ccccc43)CC2)C(=O)N1c1ccc(F)cc1` (stereo not given), “inactive”. Turning to `COC(=O)[C@@H]1[C@@H](C(=O)OC)C2(c3ccccc3-c3ccccc32)N(c2ccc(Cl)cc2)N1C#N`, the outcome was inactive. The same measure for `Cn1c(O)c(C=NCc2cccs2)c(=O)n(C)c1=O`: “inactive”. Consider `Cc1ccc(N(C)C(=O)Oc2cccc3cccnc23)cc1`, for which the compound was classed as inactive. As for `CN1CCN(C(=O)COc2ccc(S(=O)(=O)N(C)Cc3ccccc3)cc2)CC1`, the entry is “inactive”; as for `CCC(C)OC(=O)c1c(N)n(Cc2cccs2)c2nc3ccccc3nc12` (stereo not given), “inactive”; as for `Cc1nc2c(=O)n(C)c(=O)nc-2n(C)n1`, “active”. The same measure for `C[C@H]1CCC[C@@H](O)CCC/C=C/c2cc(O)cc(O)c2C(=O)O1`: “inactive”. As for `CCOC(=O)C1=C(N)Oc2ccccc2C12C(=O)N(CC(=O)OC)C(CC(=O)OC)=C2C(=O)OC` (stereo not given), the entry is “inactive”; as for `COc1cccc(OC)c1C1=NCC(=O)Nc2c1oc1ccc(Br)cc21`, “active”; as for `C[C@H]1CCCC(=O)CCC/C=C/c2cc(O)cc(O)c2C(=O)O1`, “inactive”. On to `COC(=O)C1CN(C#N)N(c2ccc(Cl)cc2)C12c1ccccc1-c1ccccc12` (stereo not given), for which the compound was called active. As for `CCCN1[C@@H]2C[C@@H](O)CC[C@@H]2C[C@H]1C(=O)OC`, the entry is “inactive”.

Take `Cc1ccc(C2(O)CC(C)N(C)CC2C)cc1` (stereo not given): the call was inactive. As for `CC(C)c1cccc(C(C)C)c1OCCn1ccnc1`, the compound was classed as inactive.

In the case of `COC(=O)C[C@]1(C(=O)OC)CN(C#N)N(c2ccc(Cl)cc2)C12c1ccccc1-c1ccccc12`, the outcome was active. In the case of `CCN1CCN(C(=O)COc2cc(=O)n(CC)c3ccccc23)CC1`, the result was inactive. Turning to `CCCCOP(=O)(CN1CCOCC1)OCCCC`, the compound was called inactive. As for `CN1CCN(C(=O)COc2ccc(-c3nc4ccccc4s3)cc2)CC1`, the entry is “active”; as for `CCCCn1c(O)c(C(C)=Nc2c(C)n(C)n(-c3ccccc3)c2=O)c(=O)[nH]c1=O`, “inactive”.

With `Cc1ccc(-n2nc(C)cc2NC(=O)COc2cc(C)cc3oc(=O)c4c(c23)CCC4)cc1`, the compound was classed as inactive.

As for `CCCCn1c(O)c(C=NC2CC3CCC2(C)C3(C)C)c(=O)[nH]c1=O` (stereo not given), the compound was called inactive.

For the compound `CC(C)CCC1(CCc2ccncc2)C(=O)NC(=O)NC1=O`, the compound was classed as inactive.

As for `c1ccc2c(CNC3CCCCCC3)c[nH]c2c1`, the result was inactive. For the compound `COc1cccc(OCC(=O)N2CCN(C)CC2)c1`, the compound was classed as inactive.

For `CCn1c(=O)cc(OCC(=O)N2CCN(Cc3ccc4c(c3)OCO4)CC2)c2ccccc21`, the compound was called inactive.

As to `C[C@H]1CCC/C=C/C2C[C@H](O)CC2[C@H](O)/C=C/C(=O)O1` (stereo not given in full), the result was active. In the case of `O=C1CN=C(c2ccccc2)c2oc3ccc(Br)cc3c2N1`, the compound was called inactive. For `CN(C)CCCN=Cc1c(O)n(CCc2ccc(F)cc2)c(=O)[nH]c1=O`, the call was inactive. On to `CCC/C=C(\CCC)C(NP(=O)(c1ccccc1)c1ccccc1)c1ccccc1` (stereo not given), for which the result was inactive. In the case of `CCOC(=O)CC1=C(C(=O)OCC)C2(C(=O)N1CC(=O)OC)C(C#N)=C(N)Oc1ccccc12` (stereo not given), the compound was classed as inactive.

As to `O=c1[nH]c2ccccc2n1CCCN1CCC(n2c(=O)[nH]c3cc(Cl)ccc32)CC1`, the compound was classed as inactive.

As to `O=c1[nH]c2ccccc2n1C1CCN(CCCC(c2ccc(F)cc2)c2ccc(F)cc2)CC1`, the compound was classed as active.

Turning to `CN(C)CCN=Cc1c(O)n(-c2cccc3ccccc23)c(=O)[nH]c1=O`, the compound was called inactive. As for `Nc1ccccc1C(=O)OC1CSC1`, the entry is “inactive”; as for `Nc1ccccc1C(=O)OCCOc1ccccc1`, “active”; as for `COc1ccc(Nc2ncc(C(=O)N3CCC4(CC3)OCCO4)c3ccccc23)cc1`, “inactive”.
